Screening results as filed in PubChem.
GLS inhibitor – qHTS for Inhibitors of Glutaminase (GLS). hit rate 0.21% among 410,000. GLS enzymatic activity, qHTS titration. Glutaminase kidney isoform, mitochondrial (Homo sapiens), O94925. Potency, µM (doses to about 45.5 µM), without a hit: top-dose activity change, negative = inhibition, usual class: inhibitors; also: % is scaled to controls: 0 for no effect and ±100 for the full control effect
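hKGA in 45 mM KH2PO4 (pH 8.2), 0.02% Tween-20 with compound, then 1mM L-Glutamine (stock as added) plus glutamate oxidase/HRP/Amplex red coupling mix. Fluorescence read initially and after 30 min at RT; signal change reflects glutamate formation.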
G9a inh – qHTS Assay for Inhibitors of Histone Lysine Methyltransferase G9a; Histone-lysine N-methyltransferase EHMT2 (Homo sapiens), Q96KQ7; G9a H3K9 monomethylation, AlphaScreen, 2 h; Potency, µM (highest dose often 102 µM), without a hit: at the highest dose activity, negative = inhibition, hits mostly inhibitors; hit rate 8.8% among 350,000; also: % is scaled to controls: 0 for no effect and ±100 for the full control effect; nearly all actives have a fitted effect of over 75% in size
Target sequence (Q96KQ7 913-1193 limits assumed): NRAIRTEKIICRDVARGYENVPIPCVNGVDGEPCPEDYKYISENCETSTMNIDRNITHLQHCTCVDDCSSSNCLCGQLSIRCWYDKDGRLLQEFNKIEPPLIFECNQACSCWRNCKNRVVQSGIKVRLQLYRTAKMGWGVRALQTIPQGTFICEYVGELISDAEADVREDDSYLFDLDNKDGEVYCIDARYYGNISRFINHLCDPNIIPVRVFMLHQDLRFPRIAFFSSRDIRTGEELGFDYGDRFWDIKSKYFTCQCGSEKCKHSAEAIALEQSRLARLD
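Signal arises when biotinylated H3K9 peptide, once monomethylated, bridges streptavidin donor and antibody-captured acceptor beads. Enzyme at 20 nM was preincubated 15 min with test compounds; peptide 500 nM and SAM 20 uM then reacted for 2 h.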
BAZ2B inh – qHTS Assay for Inhibitors of BAZ2B; Bromodomain adjacent to zinc finger domain protein 2B (Homo sapiens), Q9UIF8; AlphaScreen BAZ2B-H3K14Ac peptide displacement; Potency, µM (top dose mostly 114 µM), inactives show top-dose activity change, negative = inhibition, hits mostly inhibitors; hit rate 4.4% among 360,000; also: % is scaled to controls: 0 for no effect and ±100 for the full control effect; nearly all actives have a fitted effect of over 60% in size
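AlphaScreen displacement: compounds (up to 110uM) incubated 30 min at room temperature with a preformed 50 nM BAZ2B/50 nM biotinylated H3K14Ac peptide complex in PBS pH 7.4 with Tween-20. Donor and acceptor beads at 10 ug/mL final added, 20 min light-protected before reading.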
HP1b binding inh – HTS for Inhibitors of HP1-beta Chromodomain Interactions with Methylated Histone Tails; Chromobox protein homolog 1 (Homo sapiens), P83916; AlphaScreen HP1-beta / biotin-H3K9me3 peptide binding; Potency, µM (titrated, usually from 114 µM), for inactives: top-dose activity change, negative = inhibition, usual class: inhibitors; hit rate 0.56% among 390,000; AID 540317, 2011; also: nearly all actives have a fitted effect of over 70% in size
Target sequence (P83916 whole entry, looked up): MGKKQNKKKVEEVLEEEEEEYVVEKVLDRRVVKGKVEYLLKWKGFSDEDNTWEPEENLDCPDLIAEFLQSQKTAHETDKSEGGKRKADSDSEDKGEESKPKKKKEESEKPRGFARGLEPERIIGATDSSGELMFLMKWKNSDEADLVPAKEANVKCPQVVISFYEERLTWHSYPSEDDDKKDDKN
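Compound inhibition of the preformed complex between 50 nM HP1-beta and 50 nM biotinylated H3K9me3 peptide was read by AlphaScreen. Buffer was PBS pH 7.4 with 0.01% Tween-20. Incubations ran 30 min at room temperature, with 10 ug/mL donor/acceptor beads.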
JMJD2A Tudor inh – qHTS Assay for Inhibitors of JMJD2A-Tudor Domain | hit rate 4.4% among 390,000 | AlphaScreen JMJD2A-Tudor / H3K4me3 peptide binding | Potency, µM (titrated, usually from 114 µM), inactives show at the top dose activity change, negative = inhibition, most hits filed as inhibitors | Lysine-specific demethylase 4A (Homo sapiens), O75164 | AID 504339, 2011; also: % is scaled to controls: 0 for no effect and ±100 for the full control effect; nearly all actives have a fitted effect of over 50% in size
* hit, by the source's call; ? = inconclusive; · = not tested or not shown; [ ] = dose if it differs, or a comment. In the library only some 10% were active in any assay of this set; here they are far more common. Calls follow the shape of the dose curve; as a rule, active = well fitted curve in the direction sought with a large enough effect; inconclusive = small, poorly fitted or top-dose-only effect, or another doubt; inactive = no such curve, though single readings can be large; an effect the other way counts as inactive or inconclusive. Potency is read from the fitted curve at half-maximal effect.

SMILES | GLS inhibitor | G9a inh | BAZ2B inh | HP1b binding inh | JMJD2A Tudor inh
COc1ccc(-n2c(=O)c3ccc(C(=O)NCc4ccc(C)cc4)cc3n(Cc3ccc(Cl)cc3)c2=O)cc1 | 5% | -48%[59 µM] | · | 47% | -1%
Cc1ccnc(Nc2nc(-c3c(C)nc4sccn34)cs2)c1 | · | ? | 45µM* | -34% | ?
COC(=O)c1sccc1NC(=S)N1C(C)CCCC1C (configuration not stated) | 14% | 10µM* | 8% | 41% | -8%
CCc1ccc(CN2CCc3nc(N4CCN(CC)CC4)ncc3C2)cc1 | 24% | ? | 56µM* | 11% | ?
CCCCCn1c(C(C)NC(=O)c2ccccc2)nc2ccccc21 (configuration not stated) | 5% | 7%[59 µM] | 5% | 22% | -11%
Cc1cc(C)cc(NC(=O)C2CCCN(c3nnc(C)c4c(C)n(-c5ccccc5)nc34)C2)c1 (configuration not stated) | 7% | 0%[59 µM] | -10% | 28% | -1%
CCCn1c(SCC(=O)N2CCCC2)nc2c1c(=O)n(C)c(=O)n2C | -4% | 25% | -6% | 30% | -2%
O=C(O)c1ccc(CN2C(=O)c3ccc(C(=O)O)cc3C2=O)cc1 | 3% | -11%[2.33 µM] | -20% | 33% | -4%
O=C(Cn1nnc(-c2ccccc2)n1)N/N=C/c1cccc([N+](=O)[O-])c1O | 0% | 4% | 45µM* | 29% | ?
O=C(Nc1cccc(NC(=O)c2ccccc2Cl)c1)c1ccc([N+](=O)[O-])o1 | 3% | 5%[59 µM] | -30% | 26% | -19%
O=C(CSc1cnc2ccccc2n1)c1ccc(F)cc1 | 9% | 7.1µM* | 9% | 42% | 3%
Cc1cccc(NC(=O)CN2C(=O)/C(=C3\SC(=S)N(CC4CCCO4)C3=O)c3ccccc32)c1 (configuration not stated) | 0% | -22% | -24% | -3%[57 µM] | -23%
COc1ccc(-c2cc(C(=O)N3CCCCCC3)c3ccccc3n2)cc1 | -7% | ? | 7% | 44% | 5%
O=C(c1ccc(C#Cc2ccccc2)o1)N1CCN(c2ccccn2)CC1 | 0% | 45µM* | ? | ? | -18%
O=C(c1ccc(COc2ccccc2Br)o1)N1CCN(c2ccccn2)CC1 | · | -4% | -27%[57.1 µM] | -8% | ?
c1ccc2c3c([nH]c2c1)C(C1CCCCC1)N(Cc1ncc[nH]1)CC3 (configuration not stated) | ? | 45µM* | ? | -7% | ?
Cc1ccc(S(=O)(=O)N/N=C/c2ccc(C(=O)O)cc2)cc1 | 21% | 11µM* | 7% | 72% | -5%
CCOc1cc(C(N)=O)cc(OCC)c1OCC | 5% | 0%[12.7 µM] | -2% | 36% | -5%
CCNC(=S)NS(=O)(=O)c1ccc(Cl)cc1 | 1% | ? | -2% | -11% | 25µM*
CCc1c(C)sc(NC(=S)Nc2cccnc2)c1C(=O)OC | -15% | 45µM* | 13% | 10% | -7%[57.1 µM]
Cc1ccc(S(=O)(=O)Nc2ccc3c(c2)ncn3C(C)(C)C)cc1 | -5% | -2%[59 µM] | -3% | 32% | -3%
Cn1cccc1/C=C1\SC(=S)N(NC(=O)c2ccccc2)C1=O | -1% | ? | 40µM* | ? | ?
CCOC(=O)C1CCCN(Cc2cn3c(-c4cccc(Br)c4)nnc3s2)C1 (configuration not stated) | -1% | 7%[59 µM] | ? | 31% | -12%
CCCCn1c(N)c(N(CC)C(=O)c2ccc(N3CCCC3=O)cc2)c(=O)[nH]c1=O | -3% | 50µM* | 0% | 30% | -3%
Cc1ccn2c(NC3CCCC3)c(-c3cccs3)nc2c1 | ? | 45µM* | ? | -11% | 10µM*
SMILES | GLS inhibitor | G9a inh | BAZ2B inh | HP1b binding inh | JMJD2A Tudor inh
Cc1ccc(N/N=C(\C#N)C(N)=S)cc1C | -24% | 2.8µM* | 45µM* | -18% | ?
COC(=O)C1=C(C)NC(=O)/C1=C\c1cc(C)n(-c2cccc(C)c2)c1C | 15% | -2%[12.7 µM] | 40µM* | 20µM* | 45µM*
CCN(CC)c1ccc(NC(=O)COC(=O)CCC(=O)c2cccs2)cc1 | 18% | -15%[2.33 µM] | 45µM* | ? | ?
COc1ccnc(CSC(N)=Nc2ccc(F)cc2)c1 | 15% | 7.1µM* | 50µM* | -11% | 22µM*
CCC(CC)C(=O)Nc1ccc(OCc2cc(=O)n3ccc(C)cc3n2)cc1 | -2% | -34%[59 µM] | 9% | 29%[57 µM] | 5%
CC(NC(=O)NC1CCCCC1)C(c1cccs1)N1CCN(c2ccccc2)CC1 (configuration not stated) | 18% | -13%[59 µM] | -10% | 5% | -29%
COc1cc([N+](=O)[O-])cc(/C=N/NC(=O)c2ccc(C)nc2)c1O | 1% | 21%[59 µM] | 10µM* | 16% | ?
COc1cc(CNc2ccc(N3CCCCC3)cc2)ccc1OCC(=O)NC(C)(C)C | 26% | 14µM* | 32µM* | ? | 45µM*
O=S(=O)(c1ccc(F)cc1)N1CCN(c2nc(-c3cccc(Br)c3)nc3ccccc23)CC1 | · | · | · | 49% | -15%
CCOC(=O)c1cc(S(=O)(=O)N2CCN(c3ccc(C)cc3C)CC2)[nH]n1 | 13% | 4µM* | 50µM* | -2%[57 µM] | ?
CNCCCNC(=O)c1ccc(/C=N/O)nc1 | 33% | ? | 22µM* | 18% | 20µM*
Nc1cccc2c1nnn2C1OC(CO)C(O)C(O)C1O (configuration not stated) | · | 3% | -16% | · | ·
CCN(CC)Cc1cc(Nc2c3ccccc3nc3c4ccccc4n(C)c23)cc(CN(CC)CC)c1O | 23% | · | · | ? | 45µM*
Cc1nc2ccccc2n1Cc1ccc(Br)cc1 | 7% | · | · | 11% | -9%
Cc1nn(C)c2c1c(-c1ccccc1)cc(=O)n2C(C)C(=O)NCCc1ccc(Cl)cc1 (configuration not stated) | -5% | 8%[59 µM] | -12% | -22% | -19%
O=C(O)C1Cc2ccccc2CN1S(=O)(=O)c1ccccc1 (configuration not stated) | 0% | ? | ? | 16% | -1%
COC(=O)CCN(C(C)=O)c1ccc(N)cc1 | 3% | -2%[12.7 µM] | 0% | -4% | 50µM*
CC1(C)C(=O)N(CC(=O)Nc2ccc(OC(F)(F)F)cc2)c2ccccc21 | -7% | 15%[59 µM] | 6% | 26%[57 µM] | -11%
Cc1ccc(S(=O)(=O)NCc2n[nH]c(=S)n2C)cc1 | 21% | 32µM* | 6% | 23% | 7.9µM*
CCOC(=O)CSC1=NC(=O)/C(=C\c2ccc(OC(C)=O)cc2)S1 | -6% | 40µM* | -34% | 9% | -24%
CCOc1ccccc1NC(=O)c1ccc2c(c1)CCN2S(C)(=O)=O | 9% | -7%[59 µM] | -3% | 34% | -14%
